{
  "source": "PubChem BioAssay AID2284419",
  "about": "(EPA ToxCast)",
  "note": "Results filed as inconclusive are left out. Calls of active or inactive are those of the source. How the source made its calls: active means hit-call score of the fitted dose curve at least 0.9, where 1 is the maximum; inconclusive means response in the unintended direction; inactive means score below 0.9.",
  "data": [
    {"tested_on": "SRY-box transcription factor 2 (SOX2) Protein Expression, Deisenroth Lab, SOX2 (gene 6657)", "assay": "CCTE_Deisenroth_DEVTOX-GLR_Meso_SOX2: CCTE's DevTox GLR-Meso Assay Evaluation of SRY-box transcription factor 2 (SOX2) Protein Expression, Deisenroth Lab", "method": "CCTE_Deisenroth_DEVTOX-GLR_Meso assay is a cell-based, multiplex-readout assay that uses RUES2-GLR, a human pluripotent cell line, with measurements taken at 48 hours after chemical dosing in a 384-well microplateCCTE_Deisenroth_DEVTOX-GLR_Meso_SOX2 is 1 of 4 assay components calculated from the CCTE_Deisenroth_DEVTOX-GLR_Meso assay and it measures an the percentage of cells in an ectoderm state. Using a type of inducible fluorescent protein reporter, gain-of-signal activity can be used to understand changes in gene expression with fluorescent microscopy. The percentage of SOX2+ cells are determined by calculating the number of SOX2+ cells divided by the cell count. To generalize the intended target to other relatable targets, this assay component is annotated to the transcription factor intended target family, where the subfamily is SRY-related HMG-box.Data from the assay component CCTE_Deisenroth_DEVTOX-GLR_Meso_SOX2 was analyzed as 1 assay endpoint. The endpoint is the percent SOX2+ cell population minus the 0.2% DMSO control in the CCTE_Deisenroth_DEVTOX-GLR_Meso assay. Furthermore, this assay endpoint can be referred to as a secondary readout, because this assay has produced multiple assay endpoints where this one serves as a measure of ectoderm differentiation.\nAll assay protocols are aligned to the DevTox GLR-Endo assay workflow. Cells are seeded into 384-well microplates for 24 hours prior to initiating differentiation in defined media for a total duration of 48 hours. A total of two chemical exposures are administered in 24-hour intervals during the 48-hour differentiation period. At the assay termination point, cells are fixed and stained with a fluorescent dye demarcating the nucleus. High-content imaging is used to acquire brightfield and fluorescent channel images across 5 fields per well. Cell identification and mean biomarker fluorescence intensities are calculated with image analysis software to determine the total cell counts for viability assessment and the biomarker expression frequency for each lineage-dependent assay. A typical experimental design tests a 10-point concentration series (1 nM - 200 uM) for 28 compounds in single technical replicate. Assay plate controls include non-differentiated pluripotent cells (baseline control), lineage-specific differentiated cells (differentiation control), and DMSO solvent exposed differentiated cells (solvent control). Experiments typically comprise a minimum of four experimental replicates (n=4).", "values": [
      {"smiles": "O=c1[nH]cc(F)c(=O)[nH]1", "AC50": "19.9 µM (active)"},
      {"smiles": "O=C1CCC(N2C(=O)c3ccccc3C2=O)C(=O)N1", "note": "(stereo not given)", "outcome": "inactive"},
      {"smiles": "CC(C)(c1ccc(O)cc1)c1ccc(O)cc1", "AC50": "56.6 µM (active)"},
      {"smiles": "CC1(C)S[C@@H]2[C@H](NC(=O)Cc3ccccc3)C(=O)N2[C@H]1C(=O)O", "outcome": "inactive"},
      {"smiles": "O=C1NS(=O)(=O)c2ccccc21", "outcome": "inactive"},
      {"smiles": "CC1=C(/C=C/C(C)=C/C=C/C(C)=C/C(=O)O)C(C)(C)CCC1", "AC50": "7.53 µM (active)"},
      {"smiles": "O=C1NC(=O)C(c2ccccc2)(c2ccccc2)N1", "AC50": "180 µM (active)"},
      {"smiles": "Nc1nc2ncc(CNc3ccc(C(=O)N[C@@H](CCC(=O)O)C(=O)O)cc3)nc2c(=O)[nH]1", "outcome": "inactive"},
      {"smiles": "CC/C(=C(/CC)c1ccc(O)cc1)c1ccc(O)cc1", "AC50": "3.63 µM (active)"},
      {"smiles": "CC(=O)Nc1ccc(O)cc1", "outcome": "inactive"},
      {"smiles": "Nc1cccc2c1C(=O)N(C1CCC(=O)NC1=O)C2=O", "note": "(stereo not given)", "outcome": "inactive"},
      {"smiles": "CS(=O)(=O)OCCCCOS(C)(=O)=O", "AC50": "124 µM (active)"},
      {"smiles": "CC1=C(/C=C/C(C)=C/C=C/C(C)=C\\C(=O)O)C(C)(C)CCC1", "AC50": "18.8 µM (active)"},
      {"smiles": "CCN(CC)CCNC(=O)c1c(C)[nH]c(/C=C2\\C(=O)Nc3ccc(F)cc32)c1C", "AC50": "0.194 µM (active)"},
      {"smiles": "CN(Cc1cnc2nc(N)nc(N)c2n1)c1ccc(C(=O)N[C@@H](CCC(=O)O)C(=O)O)cc1", "AC50": "0.0688 µM (active)"}
    ]}
  ]
}
